Assay results: PubChem BioAssay AID504843 (Broad Institute, 2011)
The whole screen tested about 1,200 compounds, of which about 360 (30%) were called active. How the calls were made is not given here. A selection follows. Potency and affinity values are given separately.

Assay: bacterial growth inhibition, dose response, counter-screen, BacTiter-Glo luminescence, cherry-picked samples (AID 504843);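 further: growth measured after 8 h incubation at 30 °C; 0% = median of sample compound wells and -100% = antibiotic control wells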
Conditions: BacTiter-Glo ATP luminescence; series mostly up to 15 µM; activity change, negative = inhibition: at the top concentration

Row | SMILES | activity change, negative = inhibition
1 | COc1cccc(NC(=O)c2ccc3c(SCC(=O)O)c4c(nc3c2)CCCC4)c1 | -8.76% (inactive)
2 | CC(=O)Nc1cccc(Oc2nc(C(F)(F)F)nc3ccccc23)c1 | 7.17% (inactive)
3 | Cc1ccc(OCCOCCNC(C)(C)C)c([N+](=O)[O-])c1 | 13.6% (inactive)
4 | N#Cc1ccccc1CSc1ccccn1 | -0.492% (inactive)
5 | CC(CN1CCOCC1)(NS(=O)(=O)c1ccccc1)c1ccccc1 (stereo unspecified) | -7.28% (inactive)
6 | O=C(CNC1CCCCC1)Nc1cc(S(=O)(=O)N2CCOCC2)ccc1Cl | 11.2% (inactive)
7 | O=C(CNC1CCCCCC1)Nc1ccccc1N1CCCCC1 | 2.03% (inactive)
8 | O=C(NCCOC(=O)c1cccs1)c1cccnc1 | -11.1% (inactive)
9 | COc1ccc(OC)c(-n2c(SCC(=O)N3CCc4ccccc43)nc3c(c2=O)SCC3)c1 | -3.67% (inactive)
10 | Fc1cccc(NC(=S)NCCCN2CCOCC2)c1 | 17.8% (inactive)
11 | O=C1CCCN1Cc1ccccc1 | 1.89% (inactive)
12 | O=C(Cn1nc(C(=O)O)c2ccccc2c1=O)NCc1ccco1 | 16.7% (inactive)
13 | N#C/C(=C(/O)CN1CCN(c2ccccc2F)CC1)c1nc(-c2ccc(Cl)cc2)cs1 | -2.75% (inactive)
14 | C[C@@H]1CN([C@H](C)CO)C(=O)c2cc(NS(=O)(=O)c3cccs3)ccc2O[C@H]1CN(C)Cc1ccccc1 | 16.7% (inactive)
15 | COc1cc(/C=N/NC(=O)c2ccccn2)ccc1OC(=O)c1ccc(Br)cc1 | -2.98% (inactive)
16 | C(=N\Nc1ccccn1)/c1ccc(N2CCOCC2)cc1 | -20.3% (inactive)

Row | SMILES | activity change, negative = inhibition
17 | Cn1c(Cn2c(=O)sc3ccccc32)nnc1SCc1ccccc1F | -14.5% (inactive)
18 | CCCCCCc1ccc(N2C[C@H](Cc3ccccc3)[C@@H](CC(=O)NCc3ccc(OC)cc3)C2=O)cc1 | 5.21% (inactive)
19 | CCCC(=O)c1c[nH]c(C(=O)N2CCOCC2)c1 | -14.1% (inactive)
20 | CCCNC(=O)COc1coc(CN2CCN(c3ccccc3F)CC2)cc1=O | 6.92% (inactive)
21 | CCCc1[nH]nc2c1C(c1ccc(OC(=O)c3ccco3)cc1)C(C#N)=C(N)O2 (stereo unspecified) | 6.6% (inactive)
22 | CC(=O)c1ccc([C@H]2C[C@@]34CN(C(=O)OC(C)(C)C)S(=O)(=O)[C@H]3C[C@H]2O4)cc1 | 17% (inactive)
23 | CCOC(=O)CSc1nnc(CNC(=O)c2ccc([N+](=O)[O-])cc2)n1C | -4.14% (inactive)
24 | NC(=O)c1cc2ccc(O)cc2oc1=Nc1ccccc1 | 0.396% (inactive)
25 | Cc1ccc(NCc2nnc3n2CCCCC3)c(C)c1 | 5% (inactive)
26 | C[C@H](NS(=O)(=O)c1ccc(Cl)c(Cl)c1)C(=O)OCc1cc(=O)n2cc(Br)ccc2n1 | 2.78% (inactive)
27 | COc1ccc(NS(=O)(=O)c2cc(NC(=O)CCc3ccc(OC)c(OC)c3)ccc2N2CCOCC2)cc1 | -7.67% (inactive)
28 | Cc1ccc(NC(=S)NC(=O)c2ccc(F)cc2)cc1S(=O)(=O)Nc1ccccc1Cl | 13.8% (inactive)
29 | CCOC(=O)c1c(NC(NC(C)=O)C(Cl)(Cl)Cl)sc(C(C)=O)c1C (stereo unspecified) | -8.99% (inactive)
30 | OCc1ccnc2c(O)cccc12 | 17.6% (inactive)
31 | CCOC(=O)/C(C#N)=C/c1ccc(OCC(=O)Nc2ccccc2)c(OC)c1 | -1.9% (inactive)
